Bioassay records (PubChem BioAssay)
BAZ2B inh = inhibitors of human BAZ2B bromodomain; AID 504333; actives 4.4% (n = 360,000); AlphaScreen BAZ2B-H3K14Ac peptide displacement; Q9UIF8; Potency, µM (top dose mostly 114 µM), inactives show top-dose activity change, negative = inhibition, usual class: inhibitors; note: potency is the fitted concentration of half-maximal effect; % is set by controls: 0 for no effect and ±100 for the full control effect; nearly all actives have a fitted effect of over 60% in size
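Compounds, titrated to a top concentration of 110 uM, were incubated 30 min at room temperature with preformed BAZ2B/acetyl-K14 H3 peptide complex (50 nM each). Proximity signal was measured by AlphaScreen after 20 min with beads.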
JMJD2A Tudor inh = blocks the human JMJD2A Tudor domain. O75164. AlphaScreen JMJD2A-Tudor / H3K4me3 peptide binding. Potency, µM (highest dose often 114 µM), inactives show at the top dose activity change, negative = inhibition, hits mostly inhibitors. actives 4.4% (n = 390,000); note: potency is the fitted concentration of half-maximal effect; % is set by controls: 0 for no effect and ±100 for the full control effect; nearly all actives have a fitted effect of over 50% in size
HP1b binding inh = inhibitors of HP1-beta chromodomain binding to methylated histone tails | Potency, µM (highest dose often 114 µM), for the others: top-dose activity change, negative = inhibition, actives largely listed as inhibitors | P83916 | actives 0.56% (n = 390,000) | AlphaScreen HP1-beta / biotin-H3K9me3 peptide binding; note: potency is the fitted concentration of half-maximal effect; nearly all actives have a fitted effect of over 70% in size
Target sequence (P83916 whole entry, looked up): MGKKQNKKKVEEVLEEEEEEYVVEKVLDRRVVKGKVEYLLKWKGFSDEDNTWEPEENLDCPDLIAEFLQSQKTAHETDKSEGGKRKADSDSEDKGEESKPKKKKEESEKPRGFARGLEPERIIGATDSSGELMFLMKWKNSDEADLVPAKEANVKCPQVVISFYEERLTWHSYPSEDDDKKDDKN
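HP1-beta protein (50 nM final) preincubated 30 min at room temperature with biotinylated H3(1-18)K9me3 peptide (50 nM) in PBS pH 7.4, 0.01% Tween-20, then compound added for 30 min. AlphaScreen streptavidin donor/nickel chelate acceptor beads (10 ug/mL final), 30 min dark, luminescence read.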
L3MBTL1 inh = blocks human L3MBTL1; Q9Y468; AlphaScreen L3MBTL1–H3K9me1 peptide binding; Potency, µM (doses to about 57.1 µM), for the others: at the highest dose activity, negative = inhibition, usual class: inhibitors; actives 0.66% (n = 230,000); AID 485360; note: potency is the fitted concentration of half-maximal effect; % is set by controls: 0 for no effect and ±100 for the full control effect; nearly all actives have a fitted effect of over 60% in size
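L3MBTL1 50 nM + b-AHA-H3(1-15)K9me1 75 nM, 30 min RT; compound added, 30 min RT; streptavidin donor/Ni-chelate acceptor beads 10 ug/mL each final, 30 min RT dark; AlphaScreen read.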
PI5P4Ka inh = PI5P4K alpha (human) kinase inhibition; P48426; PI5P4Kalpha enzyme, ADP-Glo luminescence, 60 min; active compounds read low; max response, %; actives 1.2% (n = 330,000); AID 652105; active = max response of -50% or lower; inconclusive = between -30% and -50%; inactive = -30% or higher; note: value at the top dose of about 77 µM; % is set by controls: 0 for no effect and ±100 for the full control effect
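Quantitative HTS of the MLSMR library against PI5P4Kalpha with substrate. ATP added last at 5 microM final; room temperature, 60 minutes. Remaining ATP depleted, ADP converted and read as luminescence.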
G9a inh = G9a (human) methyltransferase inhibition; Q96KQ7; G9a H3K9 monomethylation, AlphaScreen, 2 h; Potency, µM (series often up to 102 µM), for the others: at the highest dose activity, negative = inhibition, hits mostly inhibitors; actives 8.8% (n = 350,000); AID 504332; note: potency is the fitted concentration of half-maximal effect; % is set by controls: 0 for no effect and ±100 for the full control effect; nearly all actives have a fitted effect of over 75% in size
Target sequence (Q96KQ7 913-1193 limits assumed): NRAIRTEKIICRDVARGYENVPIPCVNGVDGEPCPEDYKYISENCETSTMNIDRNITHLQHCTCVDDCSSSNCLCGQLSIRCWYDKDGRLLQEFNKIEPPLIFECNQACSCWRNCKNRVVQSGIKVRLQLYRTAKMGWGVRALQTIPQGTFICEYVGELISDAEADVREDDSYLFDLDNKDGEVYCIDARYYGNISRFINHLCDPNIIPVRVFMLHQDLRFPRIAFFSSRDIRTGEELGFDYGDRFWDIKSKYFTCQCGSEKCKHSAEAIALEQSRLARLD
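G9a (20 nM) preincubated 15 min RT with compounds, then 500 nM biotinylated H3K9 peptide and 20 uM SAM added; 2 h RT reaction. Monomethyl-H3K9 product detected by AlphaScreen with anti-H3K9me1 antibody, streptavidin donor and anti-rabbit IgG acceptor beads.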
Numbers without * were called inactive; ? = inconclusive; . = no result given; [ ] = dose if it differs, or a comment. This is a sample that favours compounds with a hit; in the whole collection about 11% have one here. Unless noted, calls come from the whole dose curve; as a rule, active = well fitted inhibition curve with a large enough effect; inconclusive = small, poorly fitted or top-dose-only effect; inactive = no such curve, though single readings can be large or run the other way.

SMILES	BAZ2B inh	JMJD2A Tudor inh	HP1b binding inh	L3MBTL1 inh	PI5P4Ka inh	G9a inh
C[C@@H]1C[C@H](OC(=O)[C@@H](O)c2ccccc2)CC(C)(C)N1C	.	.	.	.	.	9%[21.5 µM]
COc1ccc(CN2CCCN(CC(=O)Nc3cc(C)ccc3C)S2(=O)=O)cc1	-2%	-10%	36%	.	.	3%[59 µM]
O=C(Cn1cnc2ccccc21)N/N=C/c1ccccn1	10µM*	-10%	23%	11%	-6	-1%[0.501 µM]
Cc1cccc(NC(=O)CN2C(=O)S/C(=C\c3ccc(-c4cccc(C(=O)O)c4C)o3)C2=O)c1	?	79µM*	?	.	-3	13µM*
Cn1cnnc1SCC(=O)c1cc2ccccc2oc1=O	?	89µM*	-18%	-5%	.	?
COc1cc(-c2nc(-c3ccc4c(c3)-c3ccccc3S4(=O)=O)c(-c3ccccc3)[nH]2)cc(OC)c1OC	-2%	-28%	18%	.	10	45µM*
Oc1ccc(/C=N/n2c(C3CCCCC3)n[nH]c2=S)c(O)c1	-33%	14µM*	-10%	.	-24	1.6µM*
CCCc1cc(=O)n2[nH]c(C)c(-c3ccccc3)c2n1	2%	-15%	44%	0%	-4	-2%
O=C(CN1C(=O)/C(=C2\SC(=S)N(C3CCS(=O)(=O)C3)C2=O)c2ccccc21)Nc1ccc(F)cc1 (configuration not stated)	-20%	-17%	-24%	.	-10	20µM*
Cc1ccc(C(=O)N(Cc2ccco2)Cc2ccco2)cc1	?	-29%	13%	.	.	?
CCc1ccc(-n2c(CCC(=O)O)ccc2-c2ccc(F)cc2)cc1	?	?	?	.	.	10µM*
O=C(CSc1nnc(-c2ccc(Br)o2)n1Cc1ccccc1)c1ccccc1F	?	?	19%	-22%	-19	4.5µM*
CC1=C2C(CCS2(=O)=O)CC2(C1)C(=O)OC(C)(C)OC2=O (configuration not stated)	-38%	-35%	22%	?	-13	50µM*
Cc1nn(-c2ccccc2)c(C)c1/C=N/N1CCN(c2ccccc2)CC1	?	20µM*	-13%	-14%	.	?
Cn1nc(C(C)(C)C)c([N+](=O)[O-])c1C(=O)NCCO	10%	50µM*	8%	3%	-13	0%
O=S(=O)(c1ccc2ccccc2c1)N1CCN(C2CCN(Cc3ccccc3)CC2)CC1	28µM*	0.89µM*	-46%	.	.	5µM*
CC(C)(C)C1CCc2[nH]nc(C(=O)O)c2C1 (configuration not stated)	?	?	0%	-7%	-4	-18%[59 µM]
O=C(CSc1nnc2n1CCCN2)c1ccc(Cl)cc1	6%	-22%	4%	6%	-5	-18%[59 µM]
COc1ccc(C(=O)NC(C)c2nc3ccccc3n2C)cc1OC (configuration not stated)	2%	-22%	29%	1%	-2	-17%[59 µM]
OCCN1CCN(C(=S)c2ccc(Br)cc2)CC1	-2%	-10%	0%	0%	4	22µM*
O=C(O)c1c[nH]c2ccc([N+](=O)[O-])cc2c1=O	.	79µM*	0%	.	2	.
COc1cc(C)ccc1OCCSc1nnc(-c2ccc(C)cc2)o1	82%	53%	72%	.	.	-49%[59 µM]
COc1cccc(C(=O)NC(=S)Nn2cnnc2)c1OC	?	-6%	15%	-4%	-21	14µM*
CC(CC(O)C1OC1(C)C)C1CCC2(C)C3=CCC4C(C)(C)C(=O)CCC4(C)C3CC[C@@]12C (some centres not stated)	.	.	.	.	.	-10%[2.33 µM]
O=C1OC(Nc2ccc(F)c([N+](=O)[O-])c2)c2ccccc21 (configuration not stated)	-32%	-6%	22%	.	-5	-34%
SMILES	BAZ2B inh	JMJD2A Tudor inh	HP1b binding inh	L3MBTL1 inh	PI5P4Ka inh	G9a inh
CC(=O)c1ccc(-c2ccc(C3C4C=CCCC4(C)C(=O)N3Cc3ccccc3)c(F)c2)cc1 (configuration not stated)	.	-28%	4%	.	.	.
COc1ccc(CNC(=O)Cn2ncc3c([nH]c4ccccc43)c2=O)cc1	-1%	5%	20%	.	.	-2%[59 µM]
CCCOc1ccc(Oc2nc(NCC(C)C)nc(N3CCOCC3)n2)nn1	0%	-18%	33%	.	.	2%[59 µM]
Cc1ccnc2ccc(SC(F)(F)F)cc12	-36%	-10%	33%	.	0	-16%
O=C(N/N=C\C=C\c1ccco1)c1cc(-c2ccc3ccccc3c2)n[nH]1	3%	-34%	6%	?	-68*	32µM*
CCN1CCN(Cc2ccc(NC(=O)c3cc(NC(=O)c4ccno4)cc(OC)c3)cc2C(F)(F)F)CC1	-30%	?	14%	.	-3	-36%[59 µM]
C=CCn1c(C(C)NC(=O)c2cccc(C)c2)n[nH]c1=S (configuration not stated)	-4%	18µM*	39%	3%	-5	28µM*
Cc1ccc(-c2cc(C(F)(F)F)c(C#N)c(=O)[nH]2)cc1	-6%	-19%	36%	7%	8	0%[2.33 µM]
c1ccc(OCc2nc3ccccc3s2)cc1	58%	64%	93%	30%	.	58%[59 µM]
Cc1nn(-c2ccccc2)c2c1C1(C(=O)N3c4c(cccc41)C(C)CC3(C)C)C(C#N)=C(N)O2 (configuration not stated)	?	?	-25%	.	.	10µM*
CCOc1ccccc1CNC(=O)c1sc2ncccc2c1-n1cccc1	-16%	-9%	9%[57 µM]	.	.	-22%[59 µM]
CCCn1c(=O)c2ccccc2n2c(SCC(=O)c3ccc(F)cc3)nnc12	12%	.	.	.	.	3%[2.33 µM]
CCOc1ccc(Nc2nc(N)c([N+](=O)[O-])c(N3CCN(CC)CC3)n2)cc1	50µM*	?	?	.	-4	-11%[2.33 µM]
CCOC(=O)c1ccc(NC(=O)c2cc3cc(C)ccc3n2C)cc1	0%	-4%	55%	.	.	3%[59 µM]
CC1CCN(C(=O)c2cnn(-c3cccc(Cl)c3)c2C2CCN(C(=O)OC(C)(C)C)CC2)CC1	5%[57.1 µM]	-23%	13%	.	.	1%[59 µM]
CC1CCCC(NC(=O)CCCCCn2c(=S)[nH]c3ccsc3c2=O)C1C (configuration not stated)	.	.	.	.	-21	.
Fc1ccc(N2CCN(C3=Nc4cccc5cccc3c45)CC2)cc1	35µM*	25µM*	?	?	2	40µM*
